Compound activity from PubChem BioAssay.
hERG WT inh: inhibitors of human wildtype KCNH2 potassium channel; U2OS, BacMam KCNH2, thallium flux FluxOr; active compounds read low; Q12809; activity change, % at 1.84 µM; hit rate 0.37% among 340,000; AID 720551;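 active means maximum activity change below -70%; inconclusive means maximum activity change between -70% and -50%; inactive means maximum activity change above -50%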
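U2OS cells transduced with wild-type KCNH2 virus are loaded with FluxOr dye for 45 min, and thallium flux is measured in kinetic reads before and after stimulation buffer. Rate constants are normalized to DMSO controls.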
VDR inhibitor: inhibitors of human vitamin D receptor | P11473 | VDR-SRC2-3 peptide fluorescence polarization, 2 h | Potency, µM, hits mostly inhibitors | hit rate 0.93% among 400,000 | AID 504847
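Reagent solutions, kept cold and dark, are dispensed first; compounds are then pinned in at 23 nl, plates briefly spun, and incubated 2 h at ambient temperature. Inhibition of VDR–SRC2-3 peptide binding is read by fluorescence polarization.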
CBFb-RUNX1 inh: CBF-beta/RUNX1 interaction disruption; Q01196+Q13951; AlphaScreen CBFb-His/RUNX1-biotin binding, biochemical; Potency, µM (top dose mostly 59.8 µM), most hits filed as inhibitors; 230,000 tested, under 10 active; AID 1477
Target sequence (Q01196 whole entry, looked up): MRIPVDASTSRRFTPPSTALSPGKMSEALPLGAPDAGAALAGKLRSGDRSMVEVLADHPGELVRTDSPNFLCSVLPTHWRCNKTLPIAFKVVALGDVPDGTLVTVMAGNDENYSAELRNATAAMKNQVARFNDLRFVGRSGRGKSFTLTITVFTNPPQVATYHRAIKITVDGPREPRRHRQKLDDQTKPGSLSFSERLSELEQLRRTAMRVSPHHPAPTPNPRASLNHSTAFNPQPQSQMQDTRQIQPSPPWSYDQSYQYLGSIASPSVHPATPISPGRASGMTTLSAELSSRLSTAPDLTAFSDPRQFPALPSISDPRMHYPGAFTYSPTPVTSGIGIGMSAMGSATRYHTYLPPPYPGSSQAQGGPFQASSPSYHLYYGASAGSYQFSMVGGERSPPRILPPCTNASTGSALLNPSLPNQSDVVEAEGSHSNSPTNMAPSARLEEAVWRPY
Target sequence (Q13951 whole entry, looked up): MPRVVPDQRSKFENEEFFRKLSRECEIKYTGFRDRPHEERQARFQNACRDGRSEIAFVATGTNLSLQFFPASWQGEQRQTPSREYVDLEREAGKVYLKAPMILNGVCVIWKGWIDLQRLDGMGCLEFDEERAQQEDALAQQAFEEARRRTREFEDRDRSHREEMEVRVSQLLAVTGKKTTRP
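Room-temperature protein-protein interaction test with 30 nM each of His-tagged CBF-beta and biotinylated RUNX1, 15 min with compound, then 90 min with nickel plus streptavidin beads. Signal read in AlphaScreen mode.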
KCNH2 3.1 inh: blocks the human KCNH2 3.1 channel isoform | activity change, % (tested at about 1.8 µM) | U2OS KCNH2 3.1, thallium flux FluxOr; active compounds read low | hit rate 0.95% among 340,000;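 active means maximum activity change below -70%; inconclusive means maximum activity change from -70% to -50%; inactive means maximum activity change above -50%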;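 further: thallium influx rate constant from kinetic fluorescence after stimulation buffer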
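Channel expression came from 3.1 mutant virus (1.77 x 10^8 /mL) applied to suspended U2OS cells for 4 h. Flux was tracked with FluxOr dye plus Red40 quencher, and kinetic rate constants normalized to controls.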
MBNL1-CUG inh: blocks human MBNL1 binding to CUG repeat RNA; TR-FRET MBNL1-His/biotin-(CUG)12 binding, 665/545 ratio; Potency, µM (titrated, usually from 57.5 µM), actives largely listed as inhibitors; hit rate 0.036% among 280,000; active means well fitted inhibition curve with a large enough effect in the signal ratio, with a control signal flat, not every such curve was filed as active; inconclusive means small, poorly fitted or top-dose-only effect, or effect the other way, or a change in a side signal; inactive means no such curve, though single readings can be large or run the other way; the % refers to the signal ratio
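TR-FRET readout: Ex 340 nm, 665/545 nm emission ratio, normalized to buffer-only (basal) and MBNL1-(CUG)12 controls. Complex of MBNL1-His with Biotin-(CUG)12, compounds 92 nM–58 uM, incubated 60 min at room temperature.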
PLK1 PBD inh: inhibitors of human PLK1 polo-box domain binding; P53350; Plk1 PBD binding of FITC phosphopeptide, fluorescence polarization; Potency, µM, most hits filed as inhibitors; hit rate 2.8% among 360,000; AID 720504; further: series mostly up to about 57 µM; nearly all actives have a fitted effect of over 65% in size
Hits are given with their value. Hits are enriched below; roughly 3.8% of the tested compounds scored in any of these assays. Unless noted, the call rests on the fitted dose curve; in most records, active means well fitted curve in the direction sought with a large enough effect; inconclusive means small, poorly fitted or top-dose-only effect, or another doubt; inactive means no such curve, though single readings can be large; an effect the other way counts as inactive or inconclusive.

Results for O=S(=O)(CCN1CCN(C(c2ccccc2)c2ccccc2)CC1)C(F)(F)F ?
hERG WT inh: inactive; VDR inhibitor: inconclusive; CBFb-RUNX1 inh: inactive; KCNH2 3.1 inh: inactive; MBNL1-CUG inh: inactive; PLK1 PBD inh: 15µM

How did Cc1nc2nc(-c3cccs3)cn2nc1C do in these assays?
hERG WT inh: inactive; VDR inhibitor: inactive; CBFb-RUNX1 inh: inactive; KCNH2 3.1 inh: inactive; MBNL1-CUG inh: inconclusive; PLK1 PBD inh: 30µM

Results for COc1nnc(-c2ccc(N3CCCCC3)c(NC(=O)c3ccccc3Cl)c2)c2ccccc12 ?
VDR inhibitor: inactive

What do the screens show for `Clc1ccccc1-c1nc(-n2ccnc2)c2ccccc2n1`?
VDR inhibitor: 56µM

How did COc1cc(NC(=O)C2CCN(C(=O)c3sc4nc[nH]c(=O)c4c3C)CC2)cc(OC)c1OC do in these assays?
VDR inhibitor: inactive

Results for CCn1c(=O)cc(OCC(=O)NC(C)c2ccc3c(c2)OCCO3)c2ccccc21 (stereo unspecified) ?
hERG WT inh: inactive; VDR inhibitor: inactive; CBFb-RUNX1 inh: inactive; KCNH2 3.1 inh: inactive; MBNL1-CUG inh: inactive; PLK1 PBD inh: 27µM

Results for OCCN(CCO)c1nc(N2CCCCC2)c2nc(N(CCO)CCO)nc(N3CCCCC3)c2n1 ?
hERG WT inh: inactive; VDR inhibitor: inactive; CBFb-RUNX1 inh: inactive; KCNH2 3.1 inh: inactive; MBNL1-CUG inh: inactive; PLK1 PBD inh: 12µM

What do the screens show for `Cc1cc(C)c(NC(=O)c2cc(S(=O)(=O)N3CCOCC3)ccc2F)c(C)c1`?
hERG WT inh: inactive; VDR inhibitor: inconclusive; KCNH2 3.1 inh: inactive; MBNL1-CUG inh: inactive; PLK1 PBD inh: 11µM

Results for CN1CCN(C(=O)c2cnn(-c3ccccc3)c2NC(=O)c2ccc(Br)cc2)CC1 ?
hERG WT inh: -79.5; VDR inhibitor: inactive; KCNH2 3.1 inh: -75.8; PLK1 PBD inh: inactive

How did O=C(CCCN1C(=O)/C(=C/c2ccccc2Cl)SC1=S)NCCCN1CCOCC1 do in these assays?
hERG WT inh: inactive; VDR inhibitor: inactive; KCNH2 3.1 inh: inactive; MBNL1-CUG inh: inconclusive; PLK1 PBD inh: inactive

How did CCOc1ccc(-c2csc(/C(C#N)=C\c3ccc(O)c([N+](=O)[O-])c3)n2)cc1 do in these assays?
hERG WT inh: inactive; VDR inhibitor: inactive; CBFb-RUNX1 inh: inactive; KCNH2 3.1 inh: inactive; MBNL1-CUG inh: inconclusive; PLK1 PBD inh: 18.9µM

Results for Oc1ccc(CNc2ccc(F)cc2)c2cccnc12 ?
hERG WT inh: inactive; VDR inhibitor: inconclusive; CBFb-RUNX1 inh: inactive; KCNH2 3.1 inh: inactive; MBNL1-CUG inh: inactive; PLK1 PBD inh: 3.4µM

Results for CC(Oc1ccc(F)cc1)C(=O)Nc1cccc(-c2nn[nH]n2)c1 (stereo unspecified) ?
hERG WT inh: -85.7; VDR inhibitor: inconclusive; KCNH2 3.1 inh: inactive; MBNL1-CUG inh: inactive; PLK1 PBD inh: 21.2µM

Results for O=C(NNc1ccccc1[N+](=O)[O-])Nc1ccc(F)cc1F ?
hERG WT inh: inactive; VDR inhibitor: inactive; KCNH2 3.1 inh: inactive; MBNL1-CUG inh: inconclusive; PLK1 PBD inh: inactive

What do the screens show for `Cc1[nH][nH]c(=O)c1C(c1ccc(O)c([N+](=O)[O-])c1)c1c(C)[nH][nH]c1=O`?
hERG WT inh: inactive; VDR inhibitor: inactive; CBFb-RUNX1 inh: inactive; KCNH2 3.1 inh: inactive; MBNL1-CUG inh: inconclusive; PLK1 PBD inh: inactive

How did Cc1sc2nc(-c3cccnc3)[nH]c(=O)c2c1-c1ccccc1 do in these assays?
hERG WT inh: inactive; VDR inhibitor: inactive; CBFb-RUNX1 inh: inactive; KCNH2 3.1 inh: inactive; MBNL1-CUG inh: inactive; PLK1 PBD inh: 12µM

How did CNCCCCc1cnc(C)c2[nH]c3ccccc3c12 do in these assays?
VDR inhibitor: inactive; CBFb-RUNX1 inh: inactive

How did Cc1cc(Br)ccc1OCCCCN1CCCCC1 do in these assays?
hERG WT inh: inactive; VDR inhibitor: inactive; CBFb-RUNX1 inh: inactive; KCNH2 3.1 inh: -89; MBNL1-CUG inh: inactive; PLK1 PBD inh: inactive

What do the screens show for `CC1CCCN(CCCOc2ccc(Br)cc2Cl)C1` (stereo unspecified)?
hERG WT inh: inactive; VDR inhibitor: inactive; CBFb-RUNX1 inh: inactive; KCNH2 3.1 inh: -105; MBNL1-CUG inh: inactive; PLK1 PBD inh: inactive

What do the screens show for `COc1ccc(OC)c(C2=Nn3c(nnc3-c3ccc(OC)c(OC)c3)SC2)c1`?
CBFb-RUNX1 inh: inactive
